Source: PubChem BioAssay
Most compounds without a hit are left out; they make up all but 17% or so of the library.
TGFb SMAD3 inh: qHTS for Inhibitors of TGF-b; Potency, µM (doses to about 46.1 µM), without a hit: top-dose activity, negative = inhibition, usual class: inhibitors; HepG2 CAGA-GFP TGF-b/SMAD3 reporter, GFP fluorescence, 18 h; TGF-beta stimulated, 500 pg/mL final; hit rate 1.2% among 410,000; further: on the % scale 0 is the no-effect control and ±100 the full control effect; nearly all actives have a fitted effect of over 65% in size
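HEPG2 CAGA-GFP reporter cells (1000/well, DMEM with 1% FBS) received compounds, then recombinant TGF-beta at 500 pg/mL final for 18 hours at 37 degrees C. Per-cell GFP summed per well was normalised to unstimulated and stimulated DMSO controls before curve fitting.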
HepG2 tox-1: qHTS for Inhibitors of TGF-b: Cytotox Counterscreen; Potency, µM (titrated, usually from 46.1 µM), for the others: at the highest dose activity change, negative = cytotoxicity, actives largely listed as cytotoxic; HepG2 CAGA-GFP viability, ATP luminescence, 18 h; hit rate 0.76% among 410,000
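CellTiter-Glo luminescence gave cytotoxicity after 18 hours at 37 degrees C. The cells were HepG2 CAGA-GFP in 1% FBS DMEM, stimulated with 500 pg/mL TGF-beta after compound addition. %Activity was normalised to no-cell wells (complete cell-killing) and DMSO (no toxicity), and curves were fitted and classified.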
HT1080 IDH1KD tx: qHTS for induction of synthetic lethality in tumor cells producing 2HG: qHTS for the HT-1080-IDH1KD cell line; AID 686971, 2013; hit rate 2% among 360,000; HT-1080 IDH1 knockdown viability, ATP luminescence, 48 h; Potency, µM (top dose mostly 46.1 µM), for inactives: at the top dose activity, negative = toxicity, hits mostly cytotoxic;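 further: 0% = DMSO wells and -100% = cell-free medium wells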
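Knockdown cells (IDH1KD HT-1080) received compounds 2 h after plating at 750 cells/well and were kept 48 h at 37 °C in 5% FBS RPMI. A CellTiter-Glo luminescence read gave % activity for curve fitting.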
DT40 TDP1 CPT: qHTS for Inhibitors of human tyrosyl-DNA phosphodiesterase 1 (TDP1): qHTS in cells in presence of CPT | chicken DT40 Tdp1-/-;hTDP1 cells + 20 nM CPT, ATP luminescence, 48 h | Potency, µM (series often up to 46.2 µM), inactives show top-dose activity change, negative = growth inhibition, usual class: inhibitors | hit rate 12% among 420,000 | AID 686979, 2013; further: on the % scale 0 is the no-effect control and ±100 the full control effect; nearly all actives have a fitted effect of over 55% in size
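Cell growth measured by CellTiter-Glo luminescence after a minimum 48 h, 37 C compound exposure with 20 nM CPT in Tdp1-knockout DT40 cells stably expressing hTDP1, seeded 400/well; qHTS titration format.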
HT1080-NT tox: qHTS for induction of synthetic lethality in tumor cells producing 2HG: qHTS for the HT-1080-NT fibrosarcoma cell line; hit rate 1.6% among 360,000; AID 686970, 2013; HT-1080-NT fibrosarcoma viability, CellTiter-Glo ATP luminescence, 48 h; Potency, µM (titrated, usually from 46.1 µM), inactives show at the top dose activity, negative = less viability, hits mostly cytotoxic;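 further: NT is the 2HG producing partner of a matched IDH1 knockdown line; 0% = DMSO-treated cells and -100% = media-only wells without cells; nearly all actives have a fitted effect of over 55% in size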
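A 48-hour cytotoxicity screen used HT-1080-NT cells plated 2 hours before compound delivery. ATP-based CellTiter-Glo luminescence measured viability, normalized to DMSO and no-cell controls.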
TDP1 cell noCPT: qHTS for Inhibitors of human tyrosyl-DNA phosphodiesterase 1 (TDP1): qHTS in cells in absence of CPT; DT40 Tdp1-/- hTDP1 cells, no CPT, ATP luminescence, 48 h; Potency, µM (highest dose often 46.2 µM), for inactives: at the highest dose activity change, negative = growth inhibition, hits mostly inhibitors; hit rate 15% among 420,000; further: on the % scale 0 is the no-effect control and ±100 the full control effect; nearly all actives have a fitted effect of over 55% in size
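Growth of hTDP1-complemented DT40 Tdp1-knockout cells is measured by ATP luminescence after at least 48 hr compound exposure at 37 °C, with DMSO substituting for the 20 nM CPT used in the parallel screen.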
TGFb confirm: qHTS for Inhibitors of TGF-b: Confirmation of Cherry Picks | AID 720534, 2013 | HepG2 CAGA-GFP TGF-b reporter, GFP fluorescence, 18 h; cells stimulated with TGF-beta, 500 pg/mL | Potency, µM (series often up to 46.1 µM), for inactives: top-dose activity, negative = inhibition, actives largely listed as inhibitors | shares compounds with TGFb SMAD3 inh | hit rate 63% among 1,600; further: on the % scale 0 is the no-effect control and ±100 the full control effect; nearly all actives have a fitted effect of over 65% in size
HepG2 tox-2: qHTS for Inhibitors of TGF-b: Cytotox Counterscreen for Cherry Picks; hit rate 27% among 1,600; Potency, µM (top dose mostly 46.1 µM), for the others: at the top dose activity, negative = cytotoxicity, hits mostly inhibitors; shares compounds with TGFb SMAD3 inh; HepG2 CAGA-GFP viability, ATP luminescence, 18 h; cells stimulated with TGF-beta, 500 pg/mL; further: on the % scale 0 is the no-effect control and ±100 the full control effect; nearly all actives have a fitted effect of over 70% in size
TGFb CCL64 inh: qHTS for Inhibitors of TGF-b: CCL64 Cells Orthogonal Assay for Cherry Picks. hit rate 41% among 1,600. CCL64 CAGA-GFP reporter, TGF-b stimulated, GFP fluorescence, 18 h. shares compounds with TGFb SMAD3 inh. Potency, µM (series often up to 46.1 µM), for the others: at the highest dose activity, negative = inhibition, most hits filed as inhibitors. AID 720536, 2013; further: nearly all actives have a fitted effect of over 65% in size
COP TGFb inh: qHTS for Inhibitors of TGF-b: Hit Validation in HepG2 Cells using COP promoter. Potency, µM (highest dose often 46.1 µM), inactives show at the top dose activity, negative = inhibition, usual class: inhibitors. hit rate 3% among 1,600. AID 720537, 2013. shares compounds with TGFb SMAD3 inh. HepG2 COP-GFP TGF-b reporter, GFP fluorescence, 18 h; cells stimulated by added recombinant TGF-beta; further: nearly all actives have a fitted effect of over 70% in size
* = called active by the depositor; ? = inconclusive; / = no result given. The call rests on the fitted dose curve; in most records, active means well fitted curve in the direction sought with a large enough effect; inconclusive means small, poorly fitted or top-dose-only effect, or another doubt; inactive means no such curve, though single readings can be large; an effect the other way counts as inactive or inconclusive. Potency means the concentration at half of the fitted maximal effect.

SMILES	TGFb SMAD3 inh	HepG2 tox-1	HT1080 IDH1KD tx	DT40 TDP1 CPT	HT1080-NT tox	TDP1 cell noCPT	TGFb confirm	HepG2 tox-2	TGFb CCL64 inh	COP TGFb inh
NC(=S)N=Nc1c(O)n(CCCl)c2ccc(Br)cc12	?	-18.1%	-9.3%	16.4µM*	-2.2%	23.1µM*	-12.4%	?	?	1.7%
O=C(O)C[C@H]1c2ccccc2S(=O)(=O)N1c1ccccc1	10.2%	3.3%	7.3%	?	10.9%	-25.4%	/	/	/	/
O=C1C(F)=CC(COC(c2ccccc2)(c2ccccc2)c2ccccc2)OC1n1cc(F)c(=O)[nH]c1=O (stereo unspecified)	5.01µM*	-60.0%	20.6µM*	1.64µM*	?	1.46µM*	2.91µM*	8.2µM*	2.31µM*	?
Cc1oc2c(c1C(=O)N1CCC(C)CC1)C(=O)c1ccccc1C2=O	3.98µM*	5.01µM*	23.1µM*	7.31µM*	20.6µM*	11.6µM*	3.66µM*	5.8µM*	11.6µM*	20.6µM*
CN(C)c1cccc(/C=C(\C#N)c2ccccc2)c1	12.6µM*	-29.7%	3.26µM*	2.91µM*	?	2.31µM*	?	-25.0%	?	-6.2%
CCCCCCCN(c1ccccc1)[C@@H]1C[C@H]2CCCC(=O)N3CC[C@@H](C1)[C@@H]23	10µM*	11.2µM*	-26.3%	11.6µM*	-28.8%	10.3µM*	?	?	20.6µM*	20.6µM*
COc1ccc(-c2nc(S(=O)(=O)c3ccccc3)c(N3CCOCC3)o2)cc1	-19.2%	-32.7%	-2.9%	-8.8%	-1.6%	-19.2%	/	/	/	/
Cc1c(C(=O)OCC(C)C)[nH]c2c1C(=O)CC(c1ccco1)C2 (stereo unspecified)	?	-31.2%	1.16µM*	0.82µM*	1.46µM*	0.82µM*	9.2µM*	1.4%	8.2µM*	-18.8%
O=C(CCNc1cccc(F)c1)c1cccc([N+](=O)[O-])c1	12.6µM*	9.6%	?	5.8µM*	?	4.11µM*	10.3µM*	?	?	2.9%
Cc1c(CC(=O)N[C@@H](C)C(=O)O)c(=O)oc2cc3c(cc12)CCC(C)(C)O3	-5.2%	-6.7%	0.0%	11.0%	11.7%	-22.7%	/	/	/	/
COc1cccc2c1cc1c(=O)n(CC(=O)N3CCCC3)nc(C)n12	6.8%	2.5%	27.5%	-13.3%	?	-2.8%	/	/	/	/
O=C1CC(c2ccccc2)=Nc2ccccc2N1	0.0%	-1.3%	10.9%	7.2%	17.5%	-0.8%	/	/	/	/
CCN(C(=O)COC(=O)c1ccccc1Nc1ccccc1)c1c(N)n(Cc2ccccc2)c(=O)[nH]c1=O	17.8µM*	-8.6%	-22.7%	?	-28.7%	?	20.6µM*	-24.4%	?	8.1%
O=C(Nc1ccc(F)c(Cl)c1)Nc1nnc([C@H]2C[C@H](O)[C@@H](CO)O2)s1	47.5%	36.0%	14.6%	?	-1.7%	-25.9%	/	/	/	/
CC(=O)C1=C(O)C(=O)N(c2ccc(C)cc2)C1c1ccccn1 (stereo unspecified)	-0.3%	-12.0%	12.2%	-8.5%	8.4%	13.3%	/	/	/	/
Cc1ccc(Cl)cc1NC(=S)N(CCCN1CCN(C)CC1)Cc1cccs1	-5.0%	-8.5%	?	1.0%	-20.1%	-16.0%	/	/	/	/
Cc1ccc(NC(=O)Cn2cc(C(=O)C3CC3)c3ccccc32)cc1C	0.5%	-65.8%	/	?	/	-19.6%	/	/	/	/
Cc1cc2c(Nc3cccc(O)c3)ncnc2s1	4.0%	2.1%	10.2%	?	0.4%	?	/	/	/	/
S=C(Nc1ccccn1)c1ccccn1	7.08µM*	-62.3%	?	0.92µM*	?	0.92µM*	-22.3%	?	?	5.9%
Cc1ccc(S(=O)(=O)N2CCOCC2)cc1C(=O)Nc1nc(-c2ccccn2)cs1	?	-5.5%	-26.9%	5.17µM*	-11.8%	4.11µM*	9.2µM*	?	?	8.9%
Oc1ccc(C[C@H]2CNC(=S)N2CC2CCCN2C[C@H](Cc2ccc(O)cc2)N2C[C@H](Cc3ccccc3)N(CC3CCCCCC3)C2=S)cc1 (stereo partly specified)	7.94µM*	-8.4%	-21.7%	10.3µM*	-10.9%	4.11µM*	6.51µM*	-8.0%	10.3µM*	9.7%
Oc1ccc(C[C@H]2CNC(=S)N2CC2CCCN2C[C@H](Cc2ccc(O)cc2)N2C[C@H](Cc3ccccc3)N(CC3CCCCC3)C2=S)cc1 (stereo partly specified)	7.94µM*	-1.3%	-27.1%	16.4µM*	-25.5%	16.4µM*	6.51µM*	?	?	-4.6%
COc1ccc(C(NC(=O)C2CCN(CCOc3ccc(Cl)cc3Cl)CC2)c2cccs2)cc1 (stereo unspecified)	4.47µM*	5.01µM*	?	?	-22.6%	16.4µM*	?	?	?	?
